HCV inhibitor = blocks hepatitis C virus; Huh7.5.1 HCVcc-Cre infection, luciferase reporter, 44 h; Potency, µM (series often up to 41.8 µM), without a hit: top-dose activity change, negative = inhibition, actives largely listed as inhibitors; hit rate 3.4% among 340,000; AID 651820; active means well fitted inhibition curve with a large enough effect; inconclusive means small, poorly fitted or top-dose-only effect, or another doubt; inactive means no such curve, though single readings can be large or run the other way; further: potency means the concentration at half of the fitted maximal effect
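Infectious HCVcc-Cre (~0.5 moi) was added to cells just after compound, with cells seeded 4 h earlier at 1,000 per well. Luciferase activity after 44 h culture reported infection; substrate was incubated 15 min at room temperature before reading.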
VACV Venus inh = inhibitors of vaccinia virus (Venus reporter). Potency, µM (series often up to 36.5 µM), without a hit: top-dose activity change, negative = inhibition, hits mostly inhibitors. hit rate 0.46% among 330,000. Vaccinia virus Venus reporter expression, fluorescence; calls by dose curve; tested in A549 cells; further: potency means the concentration at half of the fitted maximal effect; nearly all actives have a fitted effect of over 30% in size
Vaccinia mCherry = vaccinia inhibition (mCherry reporter); Vaccinia virus mCherry reporter infection, fluorescence; Potency, µM (series often up to 36.5 µM), inactives show top-dose activity change, negative = inhibition, usual class: inhibitors; hit rate 0.63% among 310,000; AID 720579; calls by dose curve; tested in A549 cells; further: potency means the concentration at half of the fitted maximal effect; nearly all actives have a fitted effect of over 35% in size
HCMV antiviral = inhibitors of human cytomegalovirus. HFF cells, HCMV-luciferase reporter, 72 h; active compounds read low. activity change, negative = inhibition, % at 57.5 µM. hit rate 4.5% among 410,000; in the data active means activity change below about -60%; inconclusive means no clear call, values can overlap the other calls; inactive means above about -39%
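Human foreskin fibroblasts infected with luciferase-reporter HCMV at MOI 1 PFU/cell, compounds at two doses. Luciferase measured 72 h post infection; normalized to buffer-only basal and Salinomycin (10uM) controls.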
Marburg entry inh = inhibitors of Marburg virus binding or cell entry; Marburg virus pseudotyped entry inhibition, cell reporter; Potency, µM (series often up to 37.8 µM), inactives show top-dose activity change, negative = inhibition, hits mostly inhibitors; hit rate 1.8% among 300,000; calls by dose curve; tested in HEK293 cells; further: potency means the concentration at half of the fitted maximal effect
Lassa entry inh = blocks Lassa virus binding to or entry into cells; Lassa virus pseudotype entry inhibition, cell reporter; Potency, µM (titrated, usually from 37.9 µM), for the others: at the highest dose activity change, negative = inhibition, usual class: inhibitors; hit rate 1.2% among 300,000; calls by dose curve; tested in HEK293 cells; further: potency means the concentration at half of the fitted maximal effect; nearly all actives have a fitted effect of over 50% in size
Active calls of the source: *; [ ] = remark or other dose. This is a sample that favours compounds with a hit; in the whole collection about 7.8% have one here. On the % scale 0 is the no-effect control and ±100 the full control effect.

For O=C(CSc1ncnc2nc[nH]c12)c1ccccc1 the results were HCV inhibitor 26%, VACV Venus inh -10%, Vaccinia mCherry inactive, HCMV antiviral 75, Marburg entry inh -24% and Lassa entry inh inconclusive.
Screening Cc1ccc(-c2c[n+](CC(=O)N3c4ccccc4Sc4ccccc43)c3n2CCC3)cc1 returned HCV inhibitor 7%, VACV Venus inh -26%, Vaccinia mCherry -7%, HCMV antiviral -87*, Marburg entry inh -12% and Lassa entry inh -19%.
For CCc1ccc2oc(-c3cc(NC(=O)COc4ccc(C)cc4)ccc3O)nc2c1 the results were VACV Venus inh inconclusive and Vaccinia mCherry -17%.
For O=c1cc(NS(=O)(=O)c2ccccc2)nc(SCc2ccc(Cl)cc2)[nH]1 the results were HCV inhibitor inconclusive, VACV Venus inh -23%, Vaccinia mCherry -10%, HCMV antiviral -16, Marburg entry inh inconclusive and Lassa entry inh 9%.
COc1ccc(OC)c(NC(=O)CSc2nc3n[nH]c(C)c3c(=N)n2-c2cccc(Cl)c2C)c1 was read as HCV inhibitor inconclusive, VACV Venus inh inconclusive, Vaccinia mCherry -26%, HCMV antiviral inconclusive, Marburg entry inh 18µM* and Lassa entry inh -6%[46.1 µM].
For CNC(=S)N/N=C(\C)c1ccccc1 the results were HCV inhibitor 16%, VACV Venus inh -15%, Vaccinia mCherry inactive, HCMV antiviral -97*, Marburg entry inh 8% and Lassa entry inh inconclusive.
Screening Cc1ccc(S(=O)(=O)CCC(O)c2ccc(Cl)cc2)cc1 (stereo not given) returned HCV inhibitor 10% and HCMV antiviral -102*.
`Cc1nc2sccn2c(=O)c1S(=O)(=O)Nc1cc(Cl)ccc1O` gave VACV Venus inh -15%, Vaccinia mCherry -26%, HCMV antiviral 15 and Lassa entry inh 4%[46.1 µM].
Screening NCCCn1c(C(=O)c2cc(Cl)c(N)c(Cl)c2)c2ccc([N+](=O)[O-])cc2[n+]1[O-] returned HCV inhibitor inconclusive, VACV Venus inh 13µM*, Vaccinia mCherry inconclusive and HCMV antiviral -67*.
COC(=O)[C@@H]1CC23C(=NC(c4ccc([N+](=O)[O-])cc4)=C(C(F)(F)F)[C@@H]2N(C)c2ccccc23)N1C(C)=O (stereo not given in full) was read as Marburg entry inh 8%[14.2 µM].
`O=C(c1ccccc1)C(CCc1ccccn1)CCc1ccccn1` gave HCV inhibitor -20%, VACV Venus inh -7%, Vaccinia mCherry -15%, HCMV antiviral -11, Marburg entry inh inconclusive and Lassa entry inh 17%.
COc1ccccc1N1CCN(CC(O)COc2ccc(C)cc2C(C)(C)C)CC1 (stereo not given) was read as VACV Venus inh -20%, Vaccinia mCherry -29%, HCMV antiviral -67*, Marburg entry inh inconclusive and Lassa entry inh 1%[46.1 µM].
For O=C(OCc1cn([C@@H]2CN(CC3CCCCC3)[C@@H](c3ccccc3)C[C@H]2O)nn1)c1ccccc1 the results were VACV Venus inh -21%, Vaccinia mCherry inconclusive and HCMV antiviral -14.
Screening CCOCCOC(=O)c1[nH]c2c(c1C)C(=O)CC(c1cc(OC)c(OC)c(OC)c1)C2 (stereo not given) returned HCV inhibitor 5µM*, VACV Venus inh -15%, Vaccinia mCherry 1%, HCMV antiviral -62*, Marburg entry inh inconclusive and Lassa entry inh -17%.
CCN1CCN(S(=O)(=O)c2ccc(C(=O)Nc3sc4c(c3C(N)=O)CCN(CC)C4)cc2)CC1 was read as HCV inhibitor -26%, VACV Venus inh -29%, Vaccinia mCherry -17%, HCMV antiviral -3, Marburg entry inh 8.9µM* and Lassa entry inh inconclusive.
COC1=CC(=O)C(O)=C/C1=C\C=C\c1ccccc1 was read as VACV Venus inh 2% and Vaccinia mCherry -5%.
`O=c1ccc2[n+]([O-])c3ccc(O)cc3oc-2c1` gave HCV inhibitor 12% and HCMV antiviral -61*.
For CN(Cc1ccccc1)C(=O)C1CCN(S(=O)(=O)c2ccc3c(c2)oc(=O)n3C)CC1 the results were VACV Venus inh -5%, Vaccinia mCherry -2%, HCMV antiviral -8, Marburg entry inh 1%[46.1 µM] and Lassa entry inh -1%[46.1 µM].
Screening CCOc1ccccc1NC(=O)Cn1c(=O)n(-c2ccc(F)cc2)c(=O)c2sc3ccccc3c21 returned VACV Venus inh 0%, Vaccinia mCherry -6%, HCMV antiviral 48, Marburg entry inh inconclusive and Lassa entry inh 0%[46.1 µM].
`NC(=O)C1=C(N=C2CCCCC2)CCCC1` gave HCV inhibitor 4%, VACV Venus inh -4%, Vaccinia mCherry inactive, HCMV antiviral 10, Marburg entry inh -2% and Lassa entry inh 1%[46.1 µM].
Screening COc1ccc2[nH]c3c(c2c1)CCN1C(=O)C(CC(=O)NCCCN(C)C)C[C@H](C(=O)N(C(C)C)C(C)C)[C@@]31C (stereo not given in full) returned HCV inhibitor 1%, VACV Venus inh 0%, Vaccinia mCherry -21%, HCMV antiviral -17 and Marburg entry inh -1%.
`CCOc1ccc(CCNC(=O)c2ccc(Cl)c(S(=O)(=O)N3CCOCC3)c2)cc1OCC` gave HCV inhibitor inconclusive, VACV Venus inh -12%, Vaccinia mCherry inactive, HCMV antiviral -25, Marburg entry inh inconclusive and Lassa entry inh -22%.
Screening CC(C)n1c(O)c(/C=C2\C=NN=C2c2ccccc2)sc1=S returned HCV inhibitor -42%, VACV Venus inh -24%, Vaccinia mCherry -11%, HCMV antiviral inconclusive, Marburg entry inh 11µM* and Lassa entry inh inconclusive.
O=C(N/N=C/c1ccsc1)c1ccc2ccccc2n1 was read as HCV inhibitor -1%, VACV Venus inh -14%, Vaccinia mCherry -4%, HCMV antiviral -67*, Marburg entry inh inconclusive and Lassa entry inh -18%[46.1 µM].
Screening COc1ccc(C)cc1NC(=O)N1CCN(c2nnc(C)c3c(C)n(-c4ccccc4)nc23)CC1 returned VACV Venus inh 9%, Vaccinia mCherry 2%, HCMV antiviral -9 and Lassa entry inh 15%[46.1 µM].
For O=C(CSc1nnc(-c2cc3ccccc3cc2O)n1Cc1ccco1)c1ccc(F)cc1 the results were HCV inhibitor 16µM*, HCMV antiviral inconclusive, Marburg entry inh inconclusive and Lassa entry inh 23µM*.
Screening O=C(NC1CC1)c1ccc2c(c1)N(Cc1ccc(Cl)cc1)CCS2 returned HCV inhibitor 22µM* and HCMV antiviral inconclusive.
Screening CCOc1ccccc1N1CC(O)=C(c2nc3ccccc3s2)C1=N returned HCV inhibitor inconclusive, VACV Venus inh inconclusive, Vaccinia mCherry -12%, HCMV antiviral -8, Marburg entry inh 5.8µM* and Lassa entry inh inconclusive.
Screening COc1ccc(C(NC(=O)C2CCN(Cc3ccc(Oc4ccccc4)cc3)CC2)c2ccccn2)cc1 (stereo not given) returned VACV Venus inh -21%, Vaccinia mCherry inactive and HCMV antiviral -9.
